Screens as filed in PubChem BioAssay.
IL1B secr inh: inflammasome signaling inhibition, IL-1 beta readout; THP-1 LPS/ATP IL-1B secretion, AlphaLISA, 16 h; stronger effect = lower value; activity change, % at 57.5 µM; actives 4.7% (n = 360,000); in the data active = activity change below about -50%; inconclusive = mostly about -30% to -49%
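Secreted IL-1B measured by AlphaLISA bead assay after 16 h compound exposure of THP-1 cells; compounds (final up to 57.5 uM) added 1 h before LPS (250 ng/mL) and ATP (1.25 mM) stimulation; lower signal means less secretion.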
TDP1 cell noCPT: qHTS for Inhibitors of human tyrosyl-DNA phosphodiesterase 1 (TDP1): qHTS in cells in absence of CPT; actives 15% (n = 420,000); Potency, µM (top dose mostly 46.2 µM), most hits filed as inhibitors; DT40 Tdp1-/- hTDP1 cells, no CPT, ATP luminescence, 48 h; note: nearly all actives have a fitted effect of over 55% in size
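Luminescent ATP content (CellTiter-Glo) served as the growth readout. Knockout chicken DT40 cells expressing human TDP1 were exposed to compounds without camptothecin for a minimum 48 hr at 37 °C.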
Six1-Eya2 inh: blocks human Six1 binding to Eya2; Q15475+O00167; actives 0.56% (n = 360,000); AlphaScreen GST-Six1/His-Eya2 binding, biochemical; stronger effect = lower value; activity change, % (concentration not given with the values); AID 651725; in the data active = activity change below about -65%; inconclusive = mostly about -30% to -63%
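Compounds are tested against tagged Six1 and Eya2 proteins bridged by glutathione donor and nickel acceptor beads; after a one-hour incubation at 37 °C without light, AlphaScreen emission is recorded.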
TDP1 block: inhibitors of human tyrosyl-DNA phosphodiesterase TDP1 | Potency, µM (series often up to 130 µM), usual class: inhibitors | actives 0.28% (n = 350,000) | AID 485290 | recombinant TDP1, AlphaScreen DNA substrate cleavage; note: nearly all actives have a fitted effect of over 40% in size
Target sequence (Q9NUW8 whole entry, looked up): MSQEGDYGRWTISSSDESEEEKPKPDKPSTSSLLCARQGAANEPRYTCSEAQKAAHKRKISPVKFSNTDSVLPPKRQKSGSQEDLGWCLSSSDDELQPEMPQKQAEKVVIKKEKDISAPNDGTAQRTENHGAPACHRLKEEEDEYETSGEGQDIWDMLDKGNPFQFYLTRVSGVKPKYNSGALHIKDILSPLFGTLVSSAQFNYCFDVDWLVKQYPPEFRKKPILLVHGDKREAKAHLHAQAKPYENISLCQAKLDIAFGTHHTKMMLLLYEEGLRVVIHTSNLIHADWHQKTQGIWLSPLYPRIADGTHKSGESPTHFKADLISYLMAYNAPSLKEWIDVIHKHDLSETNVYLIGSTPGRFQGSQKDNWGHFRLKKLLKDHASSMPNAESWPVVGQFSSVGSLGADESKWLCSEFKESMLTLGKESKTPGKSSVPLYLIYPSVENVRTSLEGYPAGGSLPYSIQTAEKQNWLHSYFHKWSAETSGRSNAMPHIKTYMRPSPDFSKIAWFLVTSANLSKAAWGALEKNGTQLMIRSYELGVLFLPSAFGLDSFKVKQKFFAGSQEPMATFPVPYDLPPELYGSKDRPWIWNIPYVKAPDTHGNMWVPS
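Signal: AlphaScreen proximity between streptavidin donor and anti-FITC acceptor beads on intact substrate. Reaction: Tdp1 1 nM, substrate 15 nM final, 5 min RT after 15 min compound preincubation.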
CtBP-E1A inh: blocks the CtBP interaction with E1A; AlphaScreen GST-E1A/His-CtBP binding, 1536-well; stronger effect = lower value; activity change, % (concentration not given with the values); actives 0.49% (n = 340,000); in the data active = activity change below about -65%; inconclusive = mostly about -30% to -63%
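Protein mix (5X: 125 nM each GST-E1A, His-CtBP) was incubated with pinned compound 2 h at 37 deg C in dark, in 50 mM Tris pH 8.0 buffer with 300 mM NaCl. Glutathione donor and nickel acceptor beads followed; AlphaScreen signal read after 1 h.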
TDP1 cell CPT: DT40-hTDP1 cell growth loss with CPT; chicken DT40 Tdp1-/-;hTDP1 cells + 20 nM CPT, ATP luminescence, 48 h; Potency, µM (top dose mostly 46.2 µM), most hits filed as inhibitors; actives 12% (n = 420,000); note: nearly all actives have a fitted effect of over 55% in size
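Chicken DT40 Tdp1-/- cells complemented with human TDP1, 400 cells/well, exposed to compounds plus 20 nM camptothecin for at least 48 h at 37 C; viability read as ATP content by CellTiter-Glo luminescence.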
Numbers stand for hits; – = inactive; ? = inconclusive; · = not tested or not shown; [ ] = another dose, or the depositor's remark. Rows were chosen to be rich in hits. Some 18% of all compounds tested hit in one or more screens of this group. Unless noted, calls come from the whole dose curve; as a rule, active = well fitted curve in the direction sought with a large enough effect; inconclusive = small, poorly fitted or top-dose-only effect, or another doubt; inactive = no such curve, though single readings can be large; an effect the other way counts as inactive or inconclusive.

SMILES | IL1B secr inh | TDP1 cell noCPT | Six1-Eya2 inh | TDP1 block | CtBP-E1A inh | TDP1 cell CPT
Cc1ccc(NC(=O)Cn2c(=O)ccc3cc(S(=O)(=O)N4CCC(C)CC4)ccc32)cc1Cl | · | 6.51µM | · | – | · | 11.6µM
Cc1ccc(NC(=O)Nc2cccs2)cc1 | – | 26µM | – | – | – | 16µM
CCCC(C)C(=O)Nc1nnc(CCc2ccccc2)s1 (stereo unspecified) | – | ? | – | · | – | ?
O=C(Cc1cccs1)NCc1cccc(Cl)c1 | – | – | – | · | – | –
O=[N+]([O-])c1cc(-c2nnc(N3CCOCC3)c3ccccc23)ccc1N1CCOCC1 | – | ? | – | – | · | ?
COc1ccccc1CNC(=O)c1ccc(CS(=O)(=O)c2c(Cl)cccc2Cl)o1 | · | ? | · | – | · | ?
Cc1ccc(CNC(=O)C(=O)NCC2OCCN2S(=O)(=O)c2ccc3c(c2)OCCO3)cc1 (stereo unspecified) | – | – | – | – | – | 25.9µM
NC(=O)c1nsc(C(=O)N(c2ccc(Cl)cc2)C(C(=O)NCC2CCCO2)c2cccs2)c1N (stereo unspecified) | -83 | ? | – | – | – | ?
COc1ccc(-c2nc(CN3CCN(Cc4cccc(F)c4)CC3)c(C)o2)cc1 | ? | ? | – | · | – | ?
CCCC(=O)Nc1cc(Cl)ccc1C | ? | – | – | – | – | –
COc1ccc(NC(=O)CSc2cn(CCNC(=O)c3ccc(OC)cc3)c3ccccc23)cc1 | · | 26µM | · | – | · | ?
Cc1cccc(C)c1-n1ncc(C(=O)N2CCN(c3ccccn3)CC2)c1C1CCN(C(=O)OC(C)(C)C)CC1 | · | 18µM | · | – | · | ?
CCN(CC)CC(O)Cn1c2ccccc2c2ccccc21 (stereo unspecified) | ? | ? | – | – | – | –
Cc1ccc(-c2nnc(SCc3nc4ccccc4[nH]3)n2Cc2ccco2)cc1 | – | ? | – | – | – | ?
COc1ccccc1OCC(=O)N1CCCC(Nc2ccc(C)c(C)c2)C1 (stereo unspecified) | – | – | – | – | – | ?
COc1ccc(S(=O)(=O)NC(CC(=O)NCCc2ccc(OC)c(OC)c2)C(C)C)cc1 (stereo unspecified) | – | – | – | – | – | –
CCCCN(CCCC)C1=C(C(=O)c2ccccc2)N(CC)S(=O)(=O)c2ccccc21 | · | 26µM | · | · | · | 13µM
O=C(CSc1ccccn1)Nc1ccc(F)c([N+](=O)[O-])c1 | -76 | ? | – | – | – | ?
COc1cccc(C2CC(c3ccccc3Cl)n3ncnc3N2)c1 (stereo unspecified) | – | ? | – | – | – | –
CCc1ccc(NC(=O)C2CCCN(S(=O)(=O)c3ccc(F)cc3)C2)cc1 (stereo unspecified) | · | 7.31µM | · | – | · | 8.2µM
O=C(CSCc1c(F)cccc1Cl)NCCc1ccccc1 | – | – | – | · | · | –
O=C1CC(c2cccs2)c2cc3c(cc2N1)OCCO3 (stereo unspecified) | – | 20.6µM | – | – | – | ?
CS(=O)(=O)c1nc(-c2ccc(F)cc2)cc(C(F)(F)F)n1 | -103 | 1.8µM | – | – | – | 1.3µM
CCCCCCCNC(=O)CN1N=C(c2ccc(C)cc2)CCC1=O | – | – | – | · | – | –
O=C(NCc1ccc2c(c1)OCO2)C12CN(Cc3ccccc3)CC1C(c1cccc([N+](=O)[O-])c1)=NO2 (stereo unspecified) | ? | ? | – | – | · | ?
SMILES | IL1B secr inh | TDP1 cell noCPT | Six1-Eya2 inh | TDP1 block | CtBP-E1A inh | TDP1 cell CPT
COc1ccc(C(=O)NCCCOc2cccnc2)cc1OC1CCN(C(C)=O)CC1 | – | – | – | – | – | –
Cc1ccc(-c2cnc(C3CC3)o2)cc1S(=O)(=O)Nc1ccc(F)cc1Cl | · | 25.9µM | · | – | · | ?
C[C@H]1CCCCO[C@H](CN(C)S(=O)(=O)c2cn(C)cn2)[C@@H](C)CN([C@@H](C)CO)C(=O)c2cc(NS(=O)(=O)c3ccccc3)ccc2O1 | – | – | – | · | – | –
Cc1nn(-c2ccccc2)c(C)c1C(=O)OCC(=O)c1c(N)n(CC(C)C)c(=O)n(C)c1=O | ? | 18.4µM | – | – | – | 20.6µM
CC1=Nn2c(nnc2-c2cc(-c3ccccc3)n[nH]2)SC1 | – | – | – | – | – | –
CN(Cc1nc2ccccc2c(=O)[nH]1)C(=O)c1cc2c(s1)CCCCC2 | – | 16.4µM | – | – | – | 23.1µM
C=CCN1C(=O)/C(=c2\sc3nc(=O)c(Cc4ccccc4)nn3c2=O)c2ccccc21 | – | – | – | – | – | –
COc1cc(/C=N/n2c(C)nc3ccccc3c2=O)ccc1O | – | – | – | · | – | –
COc1ccc(OC)c(/C=C/c2cc3ccccc3c[n+]2C)c1 | · | 2µM | · | · | · | 2.8µM
Cc1cccc(-c2nn3c(=O)cc(CN4CCN(S(=O)(=O)c5ccc(Cl)cc5)CC4)nc3s2)c1 | · | 16µM | · | – | · | –
COc1ccc(NC(=S)Nc2ccc3nc(C)c(C)nc3c2)cc1 | – | – | – | – | – | –
Cc1ccc(-n2ncc3c(NCc4ccccc4)ncnc32)cc1Cl | · | ? | · | – | · | ?
O=C(COc1ccc(Cl)cc1)Nc1ccccc1C(=O)NCc1cccnc1 | – | 23µM | – | – | – | ?
CS(=O)(=O)Nc1cccc(NC(=O)c2cccc3c(-c4cccc(C(N)=O)c4)coc23)c1 | ? | ? | ? | · | -71.7 | 18.4µM
O=C(O)c1ccc2c(c1)N(Cc1ccccc1)C(=O)c1ccccc1S2=O (stereo unspecified) | – | – | – | – | – | ?
Cc1ccc(NC(=O)c2c(NC(=O)c3ccccc3)sc3c2CCC3)cc1 | · | – | · | –[2.28 µM] | · | –
CCC1Oc2ccc(C)cc2N(CC(=O)NCc2ccco2)C1=O (stereo unspecified) | – | ? | – | – | – | –
COc1ccc([N+](=O)[O-])cc1NC(=O)CSc1nc(C)c(C)c(C)n1 | – | ? | – | – | – | ?
N/C(Cc1ccc([N+](=O)[O-])cc1)=N\OC(=O)CC1CCCCC1 | – | ? | – | – | – | ?
CC(C)c1ccc(S(=O)(=O)c2nnn3c2nc(N2CCN(C)CC2)c2sccc23)cc1 | · | ? | · | – | · | 16µM
Cc1cn2c(=O)c(S(=O)(=O)Nc3ccc(N4CCOCC4)cc3)c(C)nc2s1 | · | ? | · | – | · | ?
CN(C)C(=O)CCc1ccc2c3c([nH]c2c1)[C@]1(C)[C@@H](C(=O)N2CCCCC2)C[C@H](CC(=O)NCCCn2ccnc2)C(=O)N1CC3 | – | – | – | – | – | –
O=C(NC1(C(F)(F)F)Oc2ccccc2O1)N1CCCC1 | – | ? | – | – | – | ?
CCn1c(SCC(=O)Nc2ccc(C(C)=O)cc2)nc2nc3c(cc2c1=O)COC(C)(C)C3 | – | – | – | – | · | –
COc1cccc(NC(=O)c2csc3c2CCCC3)c1 | – | ? | – | – | – | –
